Measured values: the supplement of paper PMC6805474

tested on: Schistosoma mansoni schistosomula (Liberian); experiment: drug effect (1 - score/DMSO control score) (fraction); higher = more antischistosomal effect, active = 0.5 or more; extreme values may be limits of the assay; conditions: 24 h; 10 µM
How it was run: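 Schistosomula of the Liberian strain of Schistosoma mansoni were mechanically transformed from cercariae, pre-incubated for at least 12 h, and placed at 50 per well in flat-bottom 96-well plates with Medium 199 containing 5% FCS. Compounds were tested in duplicate at 10 µM at 37 °C and 5% CO2, alongside wells holding 0.1% DMSO. Parasites were scored visually at 10× after 24, 48 and 72 h on a quarter-point scale running from 3 (normal) to 0 (dead). Drug effect came from the mean test-well score relative to the mean DMSO-well score, with negative values set to zero and plates accepted only when the DMSO wells averaged at least 2.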

Drug effect, active:
CN1CCN(CCCOc2ncc(Nc3ncc(-c4ccc(C(F)(F)F)c(F)c4)nc3C(N)=O)cn2)CC1 1
CC(C)=CCC/C(C)=C\CNCCNC1C2CC3CC(C2)CC1C3 (stereo unspecified) 1

Drug effect, inactive:
Nc1ccc2ncnc(Nc3ccc(OCc4cccc(F)c4)c(Cl)c3)c2c1 0.3
COc1cccc(-c2nc3c(N4CCCC4)cccc3n2CC2CCCN2)n1 (stereo unspecified) 0.35
O=C(Nc1ccccc1)c1ccc(-c2cc3ccncc3cc2OC2CCNCC2)s1 0.15
O=C(NC1CC1)c1ccc(N2CCC(Cc3ccccc3)CC2)nc1 0.1
O=C(NCCc1ccn(-c2ccccc2)n1)C1CCCCC1 0.136
O=C(NCc1cc(Cl)cc(Cl)c1)c1c(C(F)(F)F)nc2ccccn12 0.158
Oc1c(I)cc(I)c2cccnc12 0.1
CC(C)C(Oc1cccc2ccccc12)C(=O)O (stereo unspecified) < 0
Cc1cc(O)nc(-n2nc(C)cc2C)n1 0.15
Cc1nc(-c2cccc(NCc3ccccc3)c2)[nH]c1C 0.1
COc1cc(CN2CCC3(C=Cc4ccccc43)CC2)cc2c1OCO2 0.1
NCCC(O)C(=O)N[C@@H]1C[C@H](N)[C@@H](OC2O[C@H](CN)[C@@H](O)[C@H](O)[C@H]2O)[C@H](O)C1OC1O[C@H](CO)[C@@H](O)[C@H](N)[C@H]1O (stereo partly specified) < 0
N=C(N)Nc1ccc(-c2ccc(-c3ccc(N=C(N)N)c(Cl)c3)o2)cc1Cl < 0
NCC(=O)N1CCn2c(nc(-c3ccccc3)c2Nc2ccc3c(c2)OCO3)C1 0.297
O=C(c1ccc(NCCO)cc1)C1C[C@H]1c1ccc(Cl)cc1 (stereo partly specified) 0.135
CC(=O)NCC1CN(c2ccc(-c3ccc(CNCc4cn[nH]n4)cc3)c(F)c2)C(=O)O1 (stereo unspecified) 0.05
CCOc1ccc(-c2nc(NC(=O)CS(=O)(=O)c3ccccc3)sc2C)cc1 0.1
O=C(c1ccco1)N(CCCn1ccnc1)c1nc2c(Cl)cccc2s1 0.0909
CN1CCC(c2cc(-c3ccncc3)c(-c3ccc(F)cc3)[nH]2)CC1 < 0
CCCn1c(NC(=O)c2ccc3ccccc3n2)nc2ccccc21 0.2
Nc1ncnc2c1ncn2C[C@@H](O)[C@@H](O)C(=O)O 0.1
COc1ccc2nc(C)cc(OCC(=O)NCc3ccccc3)c2c1 0.0526
CN(C)c1cc(NC(=O)Nc2ccccc2)c2ccccc2n1 0.182
Cc1ccc(-c2nc(CN(Cc3ccccn3)C(C)C)cs2)o1 0.05
NC(=O)c1cc(Br)ccc1OCCOc1ccccc1 < 0
C[C@H]1c2cccc(O)c2C(=O)C2=C(O)[C@]3(O)C(=O)C(C(N)=O)=C(O)[C@@H](N(C)C)[C@@H]3[C@@H](O)[C@@H]21 0.2
Cc1nc(-c2ccccn2)nc(N(C)CCc2ccccc2)c1Cl < 0
OC[C@H]1O[C@@H](n2c3ccc(Cl)cc3c3c(-c4cc5ccccc5o4)ncnc32)C(O)[C@H]1O (stereo partly specified) 0.158
O=C(NCc1ccco1)N1CCN(Cc2ccc(Cl)s2)CC1 0.136
CC(=O)NCC1CN(c2ccc(-c3ccc(CO)cc3)c(F)c2)C(=O)O1 (stereo unspecified) 0.1
CCC(C)NC(=O)c1ccc(NC(=O)C2(c3ccccc3)CCCC2)cc1 (stereo unspecified) 0.05
Nc1ncc(Br)cc1-c1nc2cc(Cl)cnc2[nH]1 0.1
COc1ccc(C2=NN(C3CCCCCC3)C(=O)[C@@H]3CC=CC[C@H]23)cc1OCCCCOc1ccc(-c2nn[nH]n2)cc1 0.35
CC(C)(C)OC(=O)N1CCN(c2nccc(-c3ccc(-c4ccc(Cl)cc4)s3)n2)CC1 0.182
O=C(OCc1ccccc1)N1CCC(c2cc(-c3ccncc3)c(-c3ccc(F)cc3)[nH]2)CC1 0.1
CC(C)NCC(=O)Nc1cccc(C(=O)Nc2cccc(C(F)(F)F)c2)c1 0.2

same assay, conditions: 48 h; 10 µM

Drug effect, inactive:
O=C(Nc1ccccc1)c1ccc(-c2cc3ccncc3cc2OC2CCNCC2)s1 0.459
O=C(NC1CC1)c1ccc(N2CCC(Cc3ccccc3)CC2)nc1 0.0811
O=C(NCCc1ccn(-c2ccccc2)n1)C1CCCCC1 < 0
O=C(NCc1cc(Cl)cc(Cl)c1)c1c(C(F)(F)F)nc2ccccn12 0.333
Oc1c(I)cc(I)c2cccnc12 0.135
CC(C)C(Oc1cccc2ccccc12)C(=O)O (stereo unspecified) < 0
Cc1cc(O)nc(-n2nc(C)cc2C)n1 0.243
Cc1nc(-c2cccc(NCc3ccccc3)c2)[nH]c1C 0.111
COc1cc(CN2CCC3(C=Cc4ccccc43)CC2)cc2c1OCO2 0.135
NCCC(O)C(=O)N[C@@H]1C[C@H](N)[C@@H](OC2O[C@H](CN)[C@@H](O)[C@H](O)[C@H]2O)[C@H](O)C1OC1O[C@H](CO)[C@@H](O)[C@H](N)[C@H]1O (stereo partly specified) 0.0625
N=C(N)Nc1ccc(-c2ccc(-c3ccc(N=C(N)N)c(Cl)c3)o2)cc1Cl < 0
NCC(=O)N1CCn2c(nc(-c3ccccc3)c2Nc2ccc3c(c2)OCO3)C1 0.444
O=C(c1ccc(NCCO)cc1)C1C[C@H]1c1ccc(Cl)cc1 (stereo partly specified) 0.278
CC(=O)NCC1CN(c2ccc(-c3ccc(CNCc4cn[nH]n4)cc3)c(F)c2)C(=O)O1 (stereo unspecified) 0.0556
CCOc1ccc(-c2nc(NC(=O)CS(=O)(=O)c3ccccc3)sc2C)cc1 0.0811
O=C(c1ccco1)N(CCCn1ccnc1)c1nc2c(Cl)cccc2s1 0.4
CN1CCC(c2cc(-c3ccncc3)c(-c3ccc(F)cc3)[nH]2)CC1 0.0556
CCCn1c(NC(=O)c2ccc3ccccc3n2)nc2ccccc21 0.278
Nc1ncnc2c1ncn2C[C@@H](O)[C@@H](O)C(=O)O 0.189
COc1ccc2nc(C)cc(OCC(=O)NCc3ccccc3)c2c1 0.0556
CN(C)c1cc(NC(=O)Nc2ccccc2)c2ccccc2n1 0.35
Cc1ccc(-c2nc(CN(Cc3ccccn3)C(C)C)cs2)o1 0.222
NC(=O)c1cc(Br)ccc1OCCOc1ccccc1 < 0
C[C@H]1c2cccc(O)c2C(=O)C2=C(O)[C@]3(O)C(=O)C(C(N)=O)=C(O)[C@@H](N(C)C)[C@@H]3[C@@H](O)[C@@H]21 0.297
Cc1nc(-c2ccccn2)nc(N(C)CCc2ccccc2)c1Cl 0.189
OC[C@H]1O[C@@H](n2c3ccc(Cl)cc3c3c(-c4cc5ccccc5o4)ncnc32)C(O)[C@H]1O (stereo partly specified) 0.111
O=C(NCc1ccco1)N1CCN(Cc2ccc(Cl)s2)CC1 0.3
CC(=O)NCC1CN(c2ccc(-c3ccc(CO)cc3)c(F)c2)C(=O)O1 (stereo unspecified) 0.111
CCC(C)NC(=O)c1ccc(NC(=O)C2(c3ccccc3)CCCC2)cc1 (stereo unspecified) 0.027
Nc1ncc(Br)cc1-c1nc2cc(Cl)cnc2[nH]1 0.111
CC(C)(C)OC(=O)N1CCN(c2nccc(-c3ccc(-c4ccc(Cl)cc4)s3)n2)CC1 0.15
O=C(OCc1ccccc1)N1CCC(c2cc(-c3ccncc3)c(-c3ccc(F)cc3)[nH]2)CC1 0.222
CC(C)NCC(=O)Nc1cccc(C(=O)Nc2cccc(C(F)(F)F)c2)c1 0.167

Drug effect, active:
Nc1ccc2ncnc(Nc3ccc(OCc4cccc(F)c4)c(Cl)c3)c2c1 0.622
COc1cccc(-c2nc3c(N4CCCC4)cccc3n2CC2CCCN2)n1 (stereo unspecified) 0.778
CN1CCN(CCCOc2ncc(Nc3ncc(-c4ccc(C(F)(F)F)c(F)c4)nc3C(N)=O)cn2)CC1 1
CC(C)=CCC/C(C)=C\CNCCNC1C2CC3CC(C2)CC1C3 (stereo unspecified) 1
COc1ccc(C2=NN(C3CCCCCC3)C(=O)[C@@H]3CC=CC[C@H]23)cc1OCCCCOc1ccc(-c2nn[nH]n2)cc1 0.568
